SNCA expr inh – reduces expression of the alpha-synuclein gene. Potency, µM (top dose mostly 57.2 µM), actives largely listed as inhibitors. HEK-293 SNCA-luciferase knock-in, luminescence, 24 h. 140,000 compounds, 0.17% hits. AID 1671194; further: nearly all actives have a fitted effect of over 45% in size
HEK293 viab – counter-screen for SNCA expression inhibitors: cell viability; HEK-293-SNCA-luc viability, GF-AFC fluorescence, 24 h; Potency, µM (series often up to 57.1 µM), most hits filed as cytotoxic; 150,000 compounds, 0.12% hits; further: nearly all actives have a fitted effect of over 30% in size
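HEK-293-SNCA-luc cells (1500/well) plated 24 h, then exposed 24 h to a dilution series; GF-AFC added 30 min at 37C, fluorescence 405/540 nm; normalised to medium-only and DMSO wells, Hill fit.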
KDM5B inhibitor – blocks human KDM5B histone demethylase activity; Q9UGL1; KDM5B demethylase, FDH-coupled NADH fluorescence (FDH is formaldehyde dehydrogenase); Potency, µM (top dose mostly 57.7 µM), actives largely listed as inhibitors; 220,000 compounds, 2.6% hits; further: nearly all actives have a fitted effect of over 70% in size
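Inhibition is measured as reduced NADH fluorescence generation from FDH coupling to formaldehyde release. Truncated KDM5BΔAP at 200 nM final acts on H3K4me3 peptide (12.5 µM in substrate mix) in pH 7.5 HEPES buffer with Tween-20, 30 min, room temperature.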
IP6K1 inhibitor – inhibitors of human IP6K1; IP6K1 kinase, ADP-Glo luminescence, 2 h; stronger effect = lower value; AID 1645851; Q92551; 140,000 compounds, 0.81% hits; activity change, % (series mostly up to about 58 µM); in the data active means activity change below about -25%
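ADP-Glo luminescence measures ADP made by human IP6K1 during a 2 h RT reaction with ATP/IP6 (mix at 1.3 mM/130 uM); top library doses 57.5 and 19.1 uM final.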
Numbers stand for hits; i = inactive; ? = inconclusive; nt = no result shown; [ ] = remark or other dose. In the library only some 2.8% were active in any assay of this set; here they are far more common. Unless noted, the call rests on the fitted dose curve; in most records, active means well fitted curve in the direction sought with a large enough effect; inconclusive means small, poorly fitted or top-dose-only effect, or another doubt; inactive means no such curve, though single readings can be large; an effect the other way counts as inactive or inconclusive.

SMILES	SNCA expr inh	HEK293 viab	KDM5B inhibitor	IP6K1 inhibitor
Cc1ccccc1-c1[nH]nc2ncc(-c3ccnn3C)nc12	i	i	35µM	i
CC1(CNCc2ccccc2)COc2ccc(C(=O)NCc3cccs3)cc2N1 (stereo unspecified)	i	i	32µM	i
CN(C)c1ccc(C(=O)N[C@H]2C[C@@H](c3nc(-c4ccc5ccccc5c4)no3)N(C)C2)cc1	i	i	35µM	i
C=C(C)Cn1c(N2CCNCC2)nc2c1c(=O)[nH]c(=O)n2C	nt	nt	i	nt
Cc1ccc([S+](=O)([O-])NC2CCN(c3nc4ncccc4o3)CC2)cc1	i	i	?	i
Cc1cc(C)c(CNC(=O)c2cc(-c3ccc(F)cc3)cc3ncn(C)c23)c(=O)[nH]1	i	i	?	i
CN(C)C[C@@H]1CN(c2ccncn2)C[C@H]1NC(=O)c1ccc2c(c1)OCO2	i	i	?	i
C=CCNC(=O)N[C@H]1CO[C@H]2[C@@H]1OC[C@@H]2Nc1nccc(-c2ccccc2OC)n1	i	i	28µM	i
CN(Cc1ccccc1)Cc1cc(C[C@H]2CNCC[C@H]2CC(=O)N2CCN(c3ccccn3)CC2)no1	?	i	17.8µM	i
COc1ccc(C2CCCN2C(=O)NCCn2ccnc2)cc1OC (stereo unspecified)	nt	nt	i	nt
CSc1ccc(NC(=O)c2cc3c(N4CCSCC4)nc(C)cn3n2)cc1	i	i	i	i
COC1CCC12CCN(C(=O)c1cccnc1C)CC2 (stereo unspecified)	i	i	i	i
Cc1cccc(OCC2(CNC(=O)c3cc(C)on3)C[C@@H](O)[C@@H](O)C2)n1 (stereo partly specified)	i	i	?	i
Cc1cccc(C(=O)NCc2nnc3cc(-c4nc(C)no4)ccn23)c1	i	i	25µM	i
CN(C)c1ccc(CN2CCn3nnc(CCC(=O)N4CCCC4)c3C2)cc1	i	i	i	i
Cc1cc(-c2cccc(CCOc3cnc4c(ccn4CC(=O)O)c3)c2)ccn1	i	i	35µM	i
O=C1CCC2(CCCO2)CCN1Cc1c(F)cccc1F (stereo unspecified)	i	i	i	i
CCC(=O)N1CCc2c(sc3ncnc(NCc4ccccc4)c23)C1	i	i	32µM	i
Cc1ccsc1C(=O)N1CCCN(C)c2ccccc21	i	i	i	i
C=CCN(Cc1ccc(Cl)s1)C(=O)C1CC1	nt	nt	i	nt
O=C(CC1CCN(C(=O)c2ccccc2F)C1)NCc1ccccc1 (stereo unspecified)	i	i[12.5 µM]	i	i
Cc1ccccc1-n1nc(-c2c(C)nc3c(OCC(=O)OC(C)(C)C)cccn3c2=O)cc1C	i	i	20µM	i
CCOc1ccc(NC(=O)CSC2=Nc3ccccc3C3=NC(CC(=O)NCc4ccco4)C(=O)N23)cc1 (stereo unspecified)	i	i	?	i
Cc1cccc(CC(=O)N2CCCN(S(C)(=O)=O)c3ccccc32)c1	i	i	i	i
CCc1noc(-c2cccn3c(CNC(=O)CCC4CCCC4)nnc23)n1	i	i	28µM	i
SMILES	SNCA expr inh	HEK293 viab	KDM5B inhibitor	IP6K1 inhibitor
COc1cccc(CNC(=O)N[C@@H]2CN(c3ncccn3)C[C@H]2CN(C)C)c1	i	i	28µM	i
COc1ccc(NC(=O)c2c(C)oc3ccn(Cc4cccc(F)c4)c(=O)c23)cc1F	i	i	i	i
COc1cncc(Nc2cnc3ccc(N(C)Cc4ccc(F)cc4)nn23)c1	?	i	35.5µM	i
O=C(c1ccc2nnc(-c3ccc(F)cc3)n2c1)N1CCOCC1	i	i	i	i
COc1ccc(-n2cc(CN3CCCC(CO)C3)c(-c3cccc(F)c3)n2)cc1 (stereo unspecified)	i	i	35µM	i
COc1ccc(-c2nc(C3CC3)nc3c2CCN(Cc2ccc(F)cc2)CC3)cc1	i	i	?	i
CC(C)c1noc(-c2ccn3c(CNC(=O)c4ccccc4)nnc3c2)n1	i	i	i	i
COc1ccc2[nH]c(=O)c(CCC(=O)NCCCN3CCCCC3C)cc2c1 (stereo unspecified)	i	i	28µM	i
Cc1cccc(N2CCN(C(=O)C3CCN(C(=O)C4CC4)CC3)CC2)n1	i	i	22µM	i
O=c1c2c(n(Cc3cccnc3)n1CCc1ccccc1)CN(CC1CCOC1)CC2 (stereo unspecified)	i	i	35.5µM	i
Cc1ccc(-c2ccc3nnc(CNC(=O)Cc4cccc(F)c4)n3n2)cc1	?	i	?	i
COc1ccc(-c2c(-c3ccc(OCCN4CCCCC4)cc3O)n[nH]c2C)cc1OC	nt	nt	i	nt
Cc1nnc2n1CCC(NC(=O)c1cccn1C)CC2 (stereo unspecified)	i	i	20µM	i
CCOCc1ccccc1CNC(=O)c1cccs1	nt	nt	i	nt
Cc1ccccc1C(=O)Oc1ccc(OCc2ccccc2)cc1	nt	nt	i	nt
CCn1cnnc1-c1nn(C)c2c1CN(C(=O)CCn1nc(C)cc1C)CC2	i	i	nt	i
O=C(Cn1ccn2nc(-c3ccccc3)c(CO)c2c1=O)NCc1ccccc1Cl	i	i	20µM	i
O=C(NC1CCCCC1)N1CCCCC1c1nc(-c2cnccn2)n[nH]1 (stereo unspecified)	i	i	?	i
Cc1oc(C)c2c(=O)cc(-c3ccc4c(c3)OCO4)cc(OC(=O)c3cccc(Cl)c3)c12	i	i	?	i
Cc1cccc(CC(=O)N2CCc3c(nc4cc[nH]n4c3=O)C2)c1	i	i	32µM	i
Cc1noc(CN2CCc3nc(-c4ccc(F)cc4F)[nH]c3C2)n1	i	i	32µM	i
Cc1ccc(CN2CC(C(=O)N3CCc4c(nc5cc(-c6ccccc6)[nH]n5c4=O)C3)CC2=O)cc1 (stereo unspecified)	i	i	22µM	i
COc1cccc(C(=O)NCc2nnc3ccc(-c4ccc(C)cc4)nn23)c1OC	i	i	14µM	i
Cc1ccccc1C(=O)N[C@H]1[C@H](O)[C@H](O)C[C@@H]1c1ccc(N2CCOCC2)nc1	i	i	32µM	i
CC1(COc2ccccc2)COc2ccc(C(=O)NCCc3ccccc3)cc2N1 (stereo unspecified)	i	i	?	i
SMILES	SNCA expr inh	HEK293 viab	KDM5B inhibitor	IP6K1 inhibitor
COCCn1cc2c3c(cccc31)CN(C(=O)CCc1ccccc1OC)CC2	i	i	?	i
CCN(Cc1nccn1C)C(=O)c1ccc(N2CCSCC2)nc1	i	i	?	i
CC(C)(C)c1ccc(-c2cc(C[C@H]3CNCC[C@H]3CC(=O)N3CCN(c4ccccn4)CC3)no2)cc1	i	?	i	i
O=C1NC2(CCN(Cc3ccccc3)C2)COc2ccccc21 (stereo unspecified)	i	i	40µM	i
Cc1nc(CNC(=O)c2ccc3oc(-c4cccc(F)c4)nc3c2)cs1	i	i	20µM	i
COc1ccc(-c2cc3nc4c(c(=O)n3[nH]2)CN(C(=O)c2ccc(C)cc2)CC4)cc1	?	i	?	i
O=C(c1cccc(Cl)c1)N1CCN(c2ccnc3ccnn23)CC1	i	i	nt	i
